# PubChem BioAssay (NCI)
# Values joined by “and” are separate entries in the source; they are usually repeats but may differ in a detail not shown here. Equal entries are not always repeated. About 79,000 compounds went through this panel and 15% of them were active in at least one assay; those are over-represented in the sample as a whole. Unmarked numbers belong to inactive results. Active and inactive are the calls of the source. No stated cut-off is given here; in the data, active means growth inhibition above about 70%; inactive means the rest.
# Assays:
# [1] = NCI Yeast Anticancer Drug Screen. Data for the rad50 strain (AID 155);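 further: 0% = growth of vehicle-only cultures of the same strain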; conditions: S. cerevisiae rad50 strain growth inhibition, active compounds read high
# In short: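 Yeast carrying a defined DNA repair defect were exposed to test compounds, and growth was compared with vehicle-treated controls to give percent inhibition.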
# [2] = NCI Yeast Anticancer Drug Screen. Data for the mec2-1 strain (AID 157); conditions: S. cerevisiae mec2-1 strain, active compounds read high
# In short: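 Vehicle-treated cultures served as reference for growth inhibition of compound-exposed mec2-1 yeast.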
# [3] = NCI Yeast Anticancer Drug Screen. Data for the sgs1 mgt1 strain (AID 161);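 further: 0% = growth of cultures given vehicle only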; conditions: S. cerevisiae sgs1 mgt1 strain, active compounds read high
# In short: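 Mutant yeast exposed to compound; growth scored against vehicle-only wells.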
# [4] = NCI Yeast Anticancer Drug Screen. Data for the cln2 rad14 strain (AID 165);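 further: 0% = growth equal to vehicle treated cultures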; conditions: S. cerevisiae cln2 rad14 strain, active compounds read high
# In short: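 Each compound was tested on cln2 rad14 yeast. Inhibition of growth was calculated against vehicle-exposed controls.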
# [5] = NCI Yeast Anticancer Drug Screen. Data for the bub3 strain (AID 167); conditions: S. cerevisiae bub3 mutant strain, active compounds read high
# In short: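 Compounds were applied to a genetically altered yeast strain carrying a cell-cycle control defect. Growth inhibition was scored against vehicle-treated controls.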
# [6] = NCI Yeast Anticancer Drug Screen. Data for the mlh1 rad18 strain (AID 175); conditions: S. cerevisiae mlh1 rad18 strain growth inhibition, active compounds read high
# In short: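 Vehicle-treated cultures served as the reference for growth inhibition in a yeast strain carrying DNA damage repair alterations exposed to each compound.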
# [7] = at 5.0 µM (retest, dose inferred, filed as 0.5)
# [8] = at 50.0 µM (retest, dose inferred, filed as 5.0)
Compound,"growth inhibition [1, 7]","growth inhibition [1, 8]","growth inhibition [2, 7]","growth inhibition [2, 8]","growth inhibition [3, 7]","growth inhibition [3, 8]","growth inhibition [4, 7]","growth inhibition [4, 8]","growth inhibition [5, 7]","growth inhibition [5, 8]","growth inhibition [6, 7]","growth inhibition [6, 8]",growth inhibition ([1]; at 50.0 µM),growth inhibition ([2]; at 50.0 µM),growth inhibition ([3]; at 50.0 µM),growth inhibition ([4]; at 50.0 µM),growth inhibition ([5]; at 50.0 µM)
COCc1c(C#N)c(Cl)nc(C)c1[N+](=O)[O-],14%,76% (active),7%,90% (active),14%,94% (active),2%,94% (active),8%,97% (active),0%,94% (active),–,–,–,–,–
COc1ccc(C(N)=O)cc1,14%,2%,-3%,0%,-5%,3%,-3%,-11%,-6%,-5%,16%,24%,–,–,–,–,–
C=COC(=O)c1ccccc1C(=O)OCCCC,8%,22%,-2%,3%,5%,37%,7%,-6%,4%,27%,18%,6%,–,–,–,–,–
CC(C)NC(=O)C(C)O (centres undefined),4%,14%,1%,2%,2%,5%,2%,3%,6%,-2%,2%,10%,–,–,–,–,–
N#CC(c1ccccc1)C(c1ccccc1)c1ccccc1 (centres undefined),13%,67%,9%,89% (active),9%,92% (active),20%,55%,13%,87% (active),-24%,80% (active),–,–,–,–,–
CCC(C)(C)N(CC(=O)O)CC(=O)O,-6%,-1%,2%,-5%,2%,-1%,4%,-2%,3%,-1%,-6%,17%,–,–,–,–,–
O=[N+]([O-])c1ccc2nc3ccccc3[n+]([O-])c2c1,25%,99% (active),19%,99% (active),33%,100% (active),-1%,99% (active),50%,100% (active),38%,99% (active),–,–,–,–,–
S=c1[nH]c(=S)c2[nH]c(=S)[nH]c2[nH]1,-1%,0%,2%,6%,5%,11%,-13%,-13%,6%,6%,-23%,-23%,–,–,–,–,–
O=C(CO)NCCO,1%,0%,3%,5%,-2%,2%,5%,-2%,5%,-5%,0%,2%,–,–,–,–,–
CCOc1ccc(C=O)cc1OC,–,–,–,–,–,–,–,–,–,–,–,–,-29.6% and -0.5%,-53.1% and -10.4%,-52.6% and 0.25%,-6.4% and 4.25%,-26.9% and -0.4%
CC(C)(C)S(=O)(=O)O.[Ag],99% (active),99% (active),100% (active),99% (active),100% (active),100% (active),99% (active),99% (active),100% (active),99% (active),99% (active),99% (active),–,–,–,–,–
C=CC(=O)OCCOCc1ccccc1,4%,29%,-3%,12%,-1%,27%,-2%,-12%,1%,12%,-32%,18%,–,–,–,–,–
CCCCCCN(CCCCCC)CCCCCCCCCCCO,15%,98% (active),–,–,10%,99% (active),12%,98% (active),16%,99% (active),11%,94% (active),–,–,–,–,–
COc1ccc(N=CC2CCCCC2=O)c([N+](=O)[O-])c1 (centres undefined),25%,69%,29%,42%,-1%,12%,31%,56%,13%,86% (active),53%,61%,–,–,–,–,–
